In all, about 16,000 compounds went through this assay and about 5,100 (32%) were called active. Another 25% or so got no clear call; they are omitted. Calls come from the whole dose curve; as a rule, active = well fitted curve in the direction sought with a large enough effect; inconclusive = small, poorly fitted or top-dose-only effect, or effect the other way; inactive = no such curve, though single readings can be large or run the other way. Some of the results follow.
% is set by controls: 0 for no effect and ±100 for the full control effect.

In the assay the target is Cytochrome P450 3A4 (Homo sapiens) (UniProt P08684). As to the kind of experiment: Cytochrome panel assay with activity outcomes. The following applies: recombinant CYP, pro-luciferin dealkylation, luminescence, p450-cyp3a4; series mostly up to 57.1 µM.
Cytochrome P450 3A4 (Homo sapiens), sequence (P08684 whole entry, looked up): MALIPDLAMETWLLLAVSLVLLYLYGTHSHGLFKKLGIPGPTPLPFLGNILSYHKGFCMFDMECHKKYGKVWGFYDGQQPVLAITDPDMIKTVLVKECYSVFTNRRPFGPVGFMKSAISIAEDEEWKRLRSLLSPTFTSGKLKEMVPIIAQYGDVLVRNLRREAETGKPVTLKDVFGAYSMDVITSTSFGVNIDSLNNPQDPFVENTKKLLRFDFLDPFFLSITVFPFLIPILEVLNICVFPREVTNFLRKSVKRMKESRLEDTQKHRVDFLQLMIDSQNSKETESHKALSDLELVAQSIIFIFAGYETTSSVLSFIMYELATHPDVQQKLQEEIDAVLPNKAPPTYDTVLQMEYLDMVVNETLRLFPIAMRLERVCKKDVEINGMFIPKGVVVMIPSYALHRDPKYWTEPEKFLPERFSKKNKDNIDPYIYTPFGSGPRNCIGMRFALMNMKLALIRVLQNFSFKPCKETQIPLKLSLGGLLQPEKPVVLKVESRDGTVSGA
As usually defined, the AC50 is the concentration at which the activity in the assay is half-maximal. `CC(C)N1CCC(=NNC(=O)c2ccc(Br)o2)CC1`: the AC50 is 15.8 µM (active).

`CCOC(=O)c1sc2nc3c(cc2c1N)COC(C(C)C)C3` (centres undefined): the AC50 result is “inactive”.

For `Cc1ccc(C)c(CN2C(=O)C3CCCN3c3ccc(C#N)cc32)c1` (centres undefined), the AC50 was 5.01 µM (active).

Turning to `COC(=O)N1CCC[C@@]2(CCN(c3ccncc3)C2)C1`, the AC50 was 3.98 µM (active).

Regarding `COC(=O)CCC(=O)NNC(=O)c1ccc(Br)cc1`, the AC50 entry was “inactive”.

On to `COc1cccc(-c2nccc(NCc3ccccc3OC)n2)c1`, for which the AC50 is 2.51 µM (active).

Take `c1ccc2nc(C3=NCCN3)cnc2c1`: the AC50 result was “inactive”.

Take `Cc1cc(NC(=O)Nc2ccc(F)cc2)no1`: the AC50 entry was “inactive”.

For `COc1ccc(-c2nc3cnc(N4CCN(C)CC4)nc3n(Cc3cccs3)c2=O)cc1`, the AC50 entry was “inactive”.

Turning to `Nc1ccc(S(=O)(=O)NC(=O)c2ccccc2)cc1`, the activity, negative = inhibition was -6.82% [at 25.6 µM] (inactive).

Take `O=C(O)Cc1ccc2ocnc2c1`: the AC50 result was “inactive”.

On to `COc1cc(/C=N/NC(=O)c2cccnc2)ccc1OC(=O)c1ccco1`, for which the half-maximal activity concentration (AC50) was 14.1 µM (active).

`Cc1cc(C)c(S(=O)(=O)N2CCN(c3ccc([N+](=O)[O-])c(NCc4ccco4)c3)CC2)c(C)c1`: the AC50 was 7.08 µM (active).

Consider `O=C1Oc2ccccc2C2(O)C3CCCCCC3C12` (centres undefined), for which the activity, negative = inhibition was -27.4% [at 11.4 µM] (inactive).

Turning to `CCCNC(=O)OC[C@@H]1O[C@H](CCO/N=C(\C)CCN2CCc3nc(CC)c(CC)cc3C2)C=C[C@@H]1Oc1ccc(OC)cc1`, the AC50 was 3.98 µM (active).

As to `Nc1nccc(Nc2ccc(S(N)(=O)=O)cc2)n1`, the activity, negative = inhibition was -5.22% [at 11.4 µM] (inactive).

For `O=C(NCc1ccccc1)C12CN(Cc3ccccc3)CC1C(c1cccc([N+](=O)[O-])c1)=NO2` (centres undefined), the AC50 was 7.08 µM (active).

`O=C(O)c1ccccc1C(=O)NNc1ccc(Cl)cc1`: the AC50 is 7.94 µM (active).

Take `CC(=O)c1cc2c(cc1NC(=O)CCCC(=O)O)OCO2`: the AC50 result is “inactive”.

With `Clc1cnccn1`, the activity, negative = inhibition was 1.91% [at 25.6 µM] (inactive).

As for `CCS(=O)(=O)N1CCC(C(=O)NCc2ccc(F)cc2Cl)CC1`, the AC50 entry is “inactive”.

Consider `Cc1ccc(Nc2nc(Cl)nc(N(C)C#N)n2)cc1`, for which the AC50 was 11.2 µM (active).

In the case of `Cc1cc(NC(=O)c2ccco2)ccc1-n1cnnn1`, the AC50 was 8.91 µM (active).

`O=C(O)/C=C\C(=O)NCc1ccccc1`: the AC50 result was “inactive”.

On to `COc1ccccc1CN1CC[C@@]2(CCCN(C(C)=O)C2)C1`, for which the AC50 entry is “inactive”.

Consider `CN(C)CCN(c1ccccn1)c1ccccn1`, for which the activity, negative = inhibition is -13.9% [at 11.4 µM] (inactive).

Turning to `C=CCNc1nc(Cl)nc(Nc2ccc(OC)cc2)n1`, the AC50 is 14.1 µM (active).

As to `COCCn1c(=O)c(CCc2ccccc2)nc2cncnc21`, the AC50 was 7.94 µM (active).

For the compound `COc1ccc2[nH]cc(CCNc3ncnc4ccc(-c5cccnc5)cc34)c2c1`, the AC50 is 1 µM (active).
